This is one part of the list. Active and inactive are the calls of the source.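 The calls were made as follows: active = Primary-screen hit whose thallium flux fell at least 3 control SD below untreated wells in both duplicates, with normal baseline fluorescence; inactive = the rest.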

For 39 compounds, outcome and Tl flux remaining, % of negative control (stronger effect = lower value) results are on record in PubChem BioAssay.

The assay deals with Inward rectifier potassium channel 2 (Mus musculus) (UniProt P35561). As to the kind of experiment: mouse Kir2.1 channel blockers, retest, confirmation, cell-based, FluxOR thallium flux, duplicate (AID 2032). As to conditions: Kir2.1-expressing cells, FluxOR thallium flux fluorescence, at 10 µM; stronger effect = lower value.
Inward rectifier potassium channel 2 (Mus musculus), sequence (P35561 whole entry, looked up): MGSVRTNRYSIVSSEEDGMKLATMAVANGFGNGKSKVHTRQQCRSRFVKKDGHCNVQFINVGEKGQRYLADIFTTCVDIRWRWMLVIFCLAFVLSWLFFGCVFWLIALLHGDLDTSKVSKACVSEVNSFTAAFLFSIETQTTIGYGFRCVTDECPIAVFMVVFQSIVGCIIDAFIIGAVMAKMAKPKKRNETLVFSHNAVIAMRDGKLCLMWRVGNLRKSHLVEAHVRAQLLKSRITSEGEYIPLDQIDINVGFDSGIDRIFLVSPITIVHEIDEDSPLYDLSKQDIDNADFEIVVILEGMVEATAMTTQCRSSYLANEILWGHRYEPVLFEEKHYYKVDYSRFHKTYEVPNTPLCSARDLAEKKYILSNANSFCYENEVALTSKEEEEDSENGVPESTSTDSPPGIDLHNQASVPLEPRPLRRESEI
Turning to `C/C(=N\NC(=O)c1ccoc1C)c1ccccc1O`, the call was inactive.
Take `CCn1c2ccccc2c2cc(NC(=O)CNC)ccc21`: the Tl flux remaining, % of negative control (stronger effect = lower value) was 44% (active).
As to `O=C(NNC1=C(C(=O)C(F)(F)F)CCC1)c1ccncc1`, the result was inactive.
For the compound `Cc1ccc(NC(=O)C2CC2c2ccccc2)cc1` (centres undefined), the result was inactive.
Regarding `Cc1[nH]n(-c2cccc(Cl)c2)c(=O)c1/C=N/n1c(C)nc2ccccc2c1=O`, the call was inactive.
In the case of `COc1cccc(NC(=O)C2C(c3ccccc3)C2(Cl)Cl)c1` (centres undefined), the compound was called inactive.
For the compound `CCC1(C)Cc2c(sc3[nH]c(=S)n(Cc4ccccc4)c(=O)c23)CO1` (centres undefined), the compound was classed as inactive.
Take `O=C(NC(Nc1nc2ccc([N+](=O)[O-])cc2s1)(C(F)(F)F)C(F)(F)F)c1ccccc1`: the result was inactive.
Turning to `CCn1c(O)c(N=NC2=NC(=O)CS2)c2cc(C)ccc21`, the compound was called inactive.
On to `CCn1c(=S)[nH]c2sc3c(c2c1=O)CCCCC3`, for which the result was inactive.
Take `CCn1cc(CN2CCC(C(=O)Nc3cccc(-c4cccc(Cl)c4)c3)CC2)cn1`: the Tl flux remaining, % of negative control (stronger effect = lower value) was 55% (active).
Turning to `Cc1cc2oc3ccc(NCCC4CCCN4C)cc3c(=O)c2cc1C` (centres undefined), the compound was called inactive.
Turning to `CCC1(C)Cc2c(sc3nnn(CC(=O)Nc4ccc(Cl)cc4)c(=O)c23)CO1` (centres undefined), the result was inactive.
For `Cc1cccc(NC(=S)NC(=O)c2ccc(Br)o2)c1`, the compound was called inactive.
For the compound `CS(=O)(=O)c1sc(C(=O)NC(=S)Nc2ccc(OC(F)(F)F)cc2)c2c1C=CCC2`, the call was inactive.
For the compound `CCOC(=O)c1sc(=S)n2c1[nH]c(=O)c1ccc(C(=O)OC)cc12`, the compound was classed as inactive.
As to `O=C(NCc1ccc2c(c1)OCO2)c1ccc(Cl)s1`, the compound was called inactive.
On to `CSc1nnc(NC(=O)c2nc(S(=O)(=O)Cc3ccc(C)cc3)ncc2Cl)s1`, for which the result was inactive.
On the same count and under the same terms, then `FC(F)(F)c1cccc(NC(=S)Nc2cccc(Cl)c2)c1`, with “inactive”; and `CCOC(=O)c1c(NC(=S)NC)sc2c1CCCC2`, with “inactive”.
On the same count and under the same terms, then `Oc1c(Cl)cc(Cl)cc1/C=N/c1ncn[nH]1`, with “inactive”; and `Cc1ccc(S(=O)(=O)N2CCN(C(=O)COC(=O)c3c(C)cc(C)cc3C)CC2)c(C)c1`, with “inactive”; and `CCc1ccc(NC(=O)C(=O)NNC(=O)c2cccs2)cc1`, with “inactive”.
Take `S=C(NCc1ccc(Cl)cc1)NC12CC3CC(CC(C3)C1)C2`: the result was inactive.
Take `O=C(Nc1ccc(Oc2ccccc2)cc1)c1ccco1`: the result was inactive.
For the compound `CC1=C/C(=N\OS(=O)(=O)c2ccccc2)C=CC1=O`, the outcome was inactive.
Regarding `Cc1[nH][nH]c(=O)c1C(c1ccc(-c2ccc(Cl)cc2)o1)c1c(C)[nH][nH]c1=O`, the compound was called inactive.
Turning to `CC(=O)N(C1=C(Cl)C(=O)c2ccccc2C1=O)c1ccc(C(=O)O)cc1`, the outcome was inactive.
For `CCc1ccc(-c2nn(-c3ccccc3)cc2CSC(=N)N)cc1`, the Tl flux remaining, % of negative control (stronger effect = lower value) was 33.5% (active).
With `CC(NC(=O)Nc1ccccc1)c1ccccc1` (centres undefined), the compound was called inactive.
As for `COc1ccc(NC(=O)/C(Cl)=C(/Cl)S(=O)Cc2ccc(C)cc2)cn1` (centres undefined), the result was inactive.
On the same count and under the same terms, for `CCN(CC(=O)NC(=O)NCc1ccccc1)Cc1nc2ccccc2c(=O)[nH]1` the value was “inactive”; for `CCCCNC(=O)Nc1c(C)cc(SC#N)cc1C`, “inactive”.
`Cc1ccc2nc(C)c3c(c2c1)N(c1ccccc1)CC3`: the Tl flux remaining, % of negative control (stronger effect = lower value) was 27.5% (active).
In the case of `N=c1c2c(-c3ccccc3)c(-c3ccccc3)n(Cc3ccccc3)c2ncn1CCCO`, the Tl flux remaining, % of negative control (stronger effect = lower value) is 37% (active).
Take `Cc1ccc(/C=N/NC(=O)c2cc3ccccc3cc2O)o1`: the outcome was inactive.
As for `N#Cc1c(-c2ccccc2)nc(SCc2cccc(C(F)(F)F)c2)[nH]c1=O`, the result was inactive.
With `O=C(NCc1ccc2c(c1)OCO2)C12CC3CC(CC(C3)C1)C2`, the outcome was inactive.
On to `Cc1cccc(NC(=O)CSC(N)=O)c1C`, for which the compound was classed as inactive.
